# Results reported in PubChem BioAssay AID463173 (ICCB-Longwood Screening Facility, Harvard Medical School, 2010).
# Hit rate of the full screen: of about 52,000 compounds, about 4,300 (8.3%) were called active. The entries come from a sample that favours actives as a whole. A number with no mark means an inactive call. Rule as the data show it: active = survival mostly below about 52% (no sharp cut-off); inactive = mostly above about 56%.
# Tested on: DeltatarO mutant
# Assay: S. aureus survival, RN4220 and DeltatarO strains – OD600, teichoic acid synthesis inhibitors, primary screen (AID 463173)
# Details: S. aureus RN4220 wild type/DeltatarO growth, OD600, 18 h, hits give low values, screened at 18.75 µg/mL (by protocol)
row,Compound,survival
1,COC(=O)c1csc(N)n1,95%
2,Cc1nnc(NC(=O)c2nc(SC(C)C)ncc2Cl)s1,72%
3,O=C(CSc1ccccc1)Nc1c[nH]c(=O)[nH]c1=O,78%
4,Cc1ccc(-n2ncc3c(N4CCCCCC4)ncnc32)cc1Cl,102%
5,Cc1ccc(OCCCCn2nnc3sc4c(c3c2=O)CCCC4)cc1,48% (active)
6,CCOC(=O)c1ccccc1NC(=O)C1CCN(c2ncnc3c2nc2n3CCCCC2)CC1,62%
7,COc1ccc(NC(=O)C2Cc3ccccc3N2C(=O)c2ccccc2)c(OC)c1 (configuration not stated),80%
8,N#Cc1ccc(NC(=O)c2ccc3c(c2)nnn3C2CCCC2)cc1,126%
9,Cc1c(CCNC(=O)c2c(F)cccc2F)sc2nc(-c3ccc(F)cc3)nn12,117%
10,COc1ccc(NC(=O)c2nc(SCc3ccc(F)cc3)ncc2Cl)cc1,69%
11,NC(=O)/C=C/C(=O)Nc1ccc2c(c1)OCO2,33% (active)
12,COc1ccc(CCNc2ncnc3onc(C)c23)c(OC)c1,100%
13,Cc1ccc(Cl)cc1N1CCN(C(=O)c2ccc(CS(=O)(=O)c3ccccc3C)o2)CC1,50%
14,CCCCN(CC)CCCNC(=O)c1nn(-c2ccc(OC)cc2)c(=O)c2c1c1ccccc1n2C,123%
15,Cc1cccc(-c2noc(CN(C(=O)c3ccc(C)c(C)c3)C(C)C)n2)c1,-3% (active)
16,CCOC(=O)c1c(C)n(-c2ccccc2)c2ccc(OC(=O)c3ccccc3NC(=O)C(C)C)cc12,47% (active)
17,Cc1ccc(-n2nc(CO)c(C(=O)NC(C)CCCc3ccccc3)n2)cc1C (configuration not stated),94%
18,CCC(=O)N1c2ccccc2CC1C(=O)NCCc1ccccc1C (configuration not stated),71%
19,CCc1cccc(C)c1NC(=O)CSc1nc2ccccc2nc1N1CCOCC1,81%
20,O=S(=O)(c1cccc(S(=O)(=O)N2CCOCC2)c1)N1CCCCCC1,91%
21,CCCn1c(C(=O)OC)cc2c1ccn2C,78%
22,Cc1cc(C)cc(OCC(=O)Nc2c(C(=O)c3ccccc3)oc3ccccc23)c1,92%
23,Cc1ccc(C)c(OCC(=O)Nc2ccc(S(=O)(=O)Nc3onc(C)c3C)cc2)c1C,165%

row,Compound,survival
1,COc1ccccc1CNC(=O)c1cccn1-c1nnc(N2CCCC2)s1,92%
2,c1cc(CNC2CCCCC2)co1,72%
3,Cc1ccc(S(=O)(=O)N(C)c2ccc3sc(C)nc3c2)cc1,91%
4,Cn1c(=O)c(=O)n(C)c2cc(S(=O)(=O)CCC(=O)Nc3cccc(C(F)(F)F)c3)ccc21,80%
5,Cn1c(SCC#N)nc2c(c1=O)C1(CCCCC1)Cc1ccccc1-2,103%
6,Cc1ccc2sc(N(CCCN(C)C)C(=O)c3ccco3)nc2c1C,128%
7,CCCCOC(=O)c1ccc(NC(=O)c2cc(-c3ccccc3)on2)cc1,91%
8,Cc1ccc(Cn2c(SCc3ccc(C(=O)N4CCCCC4)cc3)nc3ccncc32)cc1,7% (active)
9,COc1ccc(OCC(=O)N(Cc2cccc(OC)c2)C2CCS(=O)(=O)C2)cc1 (configuration not stated),79%
10,COc1ccc(NC(=O)c2[nH]nc3c2CSc2ccccc2-3)c(OC)c1,49%
11,CCC(Sc1nnc(-c2ccc(F)cc2)c(-c2ccc(F)cc2)n1)C(=O)NC1CCCC1 (configuration not stated),75%
12,Cc1ccc(NC(c2nnc(-c3ccccc3)o2)c2ccccc2F)c(Cl)c1 (configuration not stated),85%
13,CC1CCN(CCCNC(=O)c2cc(Sc3ccc(F)cc3)nc3ccccc23)CC1,68%
14,COc1cccc(CNC(=O)c2[nH]c3cc(C)ccc3c2Sc2ccccc2)c1,83%
15,Cc1cccc(Cc2c(C)nc3nc(SCC(=O)NCc4ccc(F)cc4)nn3c2C)c1,56%
16,Cc1ccc(-c2cc(-c3ccc4c(c3)NC(=O)CO4)nc3c2COc2ccc(C)cc2-3)cc1,96%
17,COc1ccc(OC)c(NC(=O)CCCc2nnc3n(C(C)C)c(=O)c4sccc4n23)c1,74%
18,CC(=O)N1c2ccc(S(=O)(=O)NCC3CCC(C(=O)NCCC(C)C)CC3)cc2CC1C (configuration not stated),102%
19,CCc1cccc(C)c1NC(=O)CN1CCCN(Cc2ccccc2Cl)S1(=O)=O,55%
20,COc1ccc(N2CCN(C(=O)c3cccn3-c3nnc(N4CCCC4)s3)CC2)cc1,101%
21,O=C(NCCCc1ccccc1)c1ccc2c(c1)sc1nc(-c3ccc(F)cc3)cn12,44% (active)
22,COc1ccc(-c2nn(-c3ccccc3)cc2C2NC(=O)NC(C)=C2C(=O)OC(C)C)cc1Cl (configuration not stated),106%
23,CCOc1ccc(NC(=O)c2cc(S(=O)(=O)NC3CCCC3)ccc2F)cc1,86%

row,Compound,survival
1,Cc1ccc(Cn2c(=O)n(-c3ccc(C)cc3)c(=O)c3c2c2cc(C)ccc2n3C)cc1,52% (active)
2,CCOc1ccc(NC(=O)CC2C(=O)N(c3ccc(F)cc3)C(=O)N2Cc2ccc(OC)c(OC)c2)cc1 (configuration not stated),90%
3,CCc1ccc(NC(=O)c2sc3nc(C)c(Cl)c(C)c3c2NC(=O)c2ccccc2)cc1,76%
4,CCOC(=O)c1cnc2c(ccc3ccccc32)c1Nc1ccc(OCC)cc1,5% (active)
5,Cc1ccc(CN2CCCN(CC(=O)Nc3ccc(C)cc3C)S2(=O)=O)cc1,89%
6,O=S(=O)(Nc1ccc(Cl)cc1)c1cccc(S(=O)(=O)c2ccc(Cl)c(Cl)c2)c1,37% (active)
7,Cc1ccc(CCNC(=O)CCCn2c(=O)c3ccccc3n(CC(=O)Nc3cc(Cl)ccc3C)c2=O)cc1,116%
8,O=C(NCCSCc1cccc(Cl)c1)C1CCN(S(=O)(=O)Cc2ccccc2)CC1,63%
9,Cc1ccc2cccc(NC(=O)COc3ccccc3[N+](=O)[O-])c2n1,75%
10,Cc1ccc(NS(=O)(=O)c2ccc(-c3cc(C)no3)cc2)c(Br)c1,75%
11,O=C(c1ccc(CS(=O)c2ccccc2Cl)o1)N1CCN(c2cccc(C(F)(F)F)c2)CC1 (configuration not stated),60%
12,Nc1nc(N)nc(COc2ccccc2)n1,102%
13,COc1cccc(-c2cc(C(F)(F)F)nc(NCCc3ccc(OC)c(OC)c3)n2)c1,4% (active)
14,CC1CCN(c2oc(-c3ccc(COc4ccccc4)o3)nc2C#N)CC1,51%
15,COCCNC(=O)C1CC(=O)N(c2ccc(C)cc2)C1 (configuration not stated),82%
16,Cc1ccc(CN2CCN(C3CCN(S(=O)(=O)N(C)C)CC3)C(=O)C2=O)cc1,82%
17,Cc1cccc(Cn2nnc3c(=O)[nH]c(C4CCCN(C(=O)c5ccc(C(C)(C)C)cc5)C4)nc32)c1 (configuration not stated),18% (active)
18,O=C(Cn1ccn(-c2ccc(F)c(F)c2)c(=O)c1=O)NCc1ccccc1,62%
19,O=C(/C=N/O)NCCN1CCCCC1,98%
20,Cc1ccc(CNC(=O)C2CCCN(S(=O)(=O)c3cn(C)cn3)C2)cc1 (configuration not stated),94%
21,CC(c1ccccc1F)n1cc(C(=O)NCCCn2ccnc2)nn1 (configuration not stated),96%
22,CCCCn1cc(S(=O)(=O)c2ccc(CC)cc2)c(=O)c2cc(F)c(N3CCCC(C)C3)cc21 (configuration not stated),115%
23,O=C(Cn1ccc2cc(S(=O)(=O)N3CCCC3)ccc21)NCc1ccc(Cl)cc1,84%

row,Compound,survival
1,COc1cccc(NC(=O)CSc2nc3ccccc3nc2N2CCOCC2)c1,54%
2,CC(C)(C)c1ccc(S(=O)(=O)Nc2ccc(O)c(Sc3nc4ccccc4s3)c2)cc1,-4% (active)
3,Cc1ccc(-c2noc(-c3ccccc3OCC(=O)Nc3ccccc3[N+](=O)[O-])n2)cc1,60%
4,COc1ccccc1Nc1c2c(nc3ccc(NC(=O)c4cccc(F)c4)cc13)CCCC2,70%
5,COc1cccc(NC(=O)Cc2csc(COc3cccc(C)c3)n2)c1,72%
6,CCOCCCNC(=O)c1ccc(-n2c(-c3ccccc3)cc3c2CCCCC3)cc1,49%
7,CCN1CCN(c2nnc(-n3cccc3C(=O)NCc3ccccc3OC)s2)CC1,46% (active)
8,O=C(NCCc1nc2ccccc2[nH]1)c1ccc(F)cc1,81%
9,Cc1cc(OCC(=O)N2CCC(c3nc4ccccc4s3)CC2)ccc1Cl,23% (active)
10,CCOc1ccc(CCNC(=O)c2ccc(C)c(-n3c(C)nc4cccnc43)c2)cc1OCC,101%
11,COc1cccc(NC(=O)C2CCCN(S(=O)(=O)c3c(C)nn(C)c3C)C2)c1 (configuration not stated),87%
12,Cc1ccc(CN(Cc2ccco2)C(=O)c2ccc(Cl)cc2Cl)cc1,53%
13,COC(=O)CN1C(=O)CSc2ccc(S(=O)(=O)Nc3cccc(C)c3C)cc21,63%
14,Fc1ccc(CN2CCc3nc(N4CCN(c5ccccc5F)CC4)ncc3C2)c(F)c1,77%
15,COc1ccc2c(Sc3ccccc3)c(C(=O)NCCCN3CCCCC3)[nH]c2c1,54%
16,CCN(CC)c1ccc(NC(=O)CCS(=O)(=O)c2cc3c(cc2Cl)NC(=O)CO3)c(C)c1,86%
17,O=C(COC(=O)CCCC1=NS(=O)(=O)c2ccccc2N1)Nc1ccc(Br)cc1,72%
18,Nc1nc(SC#CC(F)(F)F)ns1,13% (active)
19,CC(C)N1CC2=C(OC(N)=C(C#N)C2c2cccnc2)/C(=C/c2cccnc2)C1 (configuration not stated),85%
20,CCOC(=O)c1c(NC(=O)/C=C/c2ccc(OC)cc2)sc2c1CCC(C)C2 (configuration not stated),23% (active)
21,COc1ccccc1-c1noc(-c2ccc(NC3CCCCC3)c([N+](=O)[O-])c2)n1,41% (active)
22,Cc1ccc(NC(=O)Nc2nnc(N(C)C3CCCCC3)s2)c(Cl)c1,104%
23,CNCCCc1cc(C)ccc1O,59%
